The structures appear in SMILES notation. Several values for one entry are separate records, joined by “and”; a condition that tells them apart may be missing. Identical values can stand only once. Among all 410,000 compounds or so, about 18,000 (4.4%) were called active. Another 7% or so got no clear call; they are omitted. The sample holds actives, similar compounds and a random draw of the others, so the mix is not that of the screen. Rule as the data show it: active = activity change below about -60%; inconclusive = no clear call, values can overlap the other calls; inactive = above about -39%.

Experimental findings from PubChem BioAssay AID1259415 (National Center for Advancing Translational Sciences (NCATS), 2018) are described below.
% is scaled to controls: 0 for no effect and ±100 for the full control effect.

The test is described as follows: qHTS Assay for inhibitors of the human cytomegalovirus (HCMV). Conditions: HFF cells, HCMV-luciferase reporter, 72 h; at 57.5 µM; hits give low values. The method, boiled down:
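Luciferase read-out from HCMV-luciferase-infected HFFs (MOI 1 PFU/cell) 72 h post infection at 37C; compounds added after 16 h cell attachment; activity normalized between buffer-only basal and Salinomycin (10uM) inhibitor controls.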
Background: In qHTS, concentration-response curves come from the screen itself.
On to `O=[N+]([O-])c1cc(-c2nc(-c3ccccc3)no2)ccc1NCc1ccco1`, for which the activity change, negative = inhibition was 82.5% (inactive).

In the case of `CCCCC[C@H](C)N1C[C@@H](COCc2ccccc2)Oc2cc(N3CCC[C@@H]3CO)ccc2S1(=O)=O`, the activity change, negative = inhibition is 15% (inactive).

For the molecule `CCOc1ccccc1NC(=O)Cn1nnc(C(=O)NCc2cccs2)c1N`, the activity change, negative = inhibition is -78.3% (active).

Take `Cc1ccc(C(=O)NNC(=O)OC(C)(C)C)c(Cl)c1`: the activity change, negative = inhibition was -10.9% (inactive).

Take `O=C(C(=O)N1CCN(c2ccccc2)CC1)c1ccc2c(c1)OCO2`: the activity change, negative = inhibition is -64.4% (active).

For `CCn1c(C)c(C)c2cc(C(=O)N3CCN(c4cccc(C)c4C)CC3)ccc21`, the activity change, negative = inhibition is 0% (inactive) and 13.6% (inactive).

Consider `Cc1nn(-c2ccccc2)c(C)c1NC(=O)COC(=O)c1cc(Cl)ccc1O`, for which the activity change, negative = inhibition is 9.57% (inactive).

`COc1ccccc1CNc1nc2ccc(Cl)cc2n2cnnc12`: the activity change, negative = inhibition is 25.8% (inactive).

For the molecule `Cc1ccc(NC(=O)COC(=O)CNC(=O)c2ccc(Cl)cc2Cl)cc1S(=O)(=O)N1CCOCC1`, the activity change, negative = inhibition was -100% (active).

For the molecule `CCCn1c(=N)n(CC(O)COc2ccccc2OC)c2ccccc21` (stereo unspecified), the activity change, negative = inhibition was -33.4% (inactive).

`Cc1ccc(C(=O)C(=S)N2CCOCC2)cc1`: the activity change, negative = inhibition was 6.2% (inactive).

For `COc1cccc(C(O)Cc2nc3ccccc3n2C)c1OC` (stereo unspecified), the activity change, negative = inhibition is 34.8% (inactive).

Regarding `CCOc1ccc(N(CC)S(=O)(=O)N2CCCC(C(=O)Nc3ccc(C(C)=O)cc3)C2)cc1` (stereo unspecified), the activity change, negative = inhibition is 11.4% (inactive).

For the molecule `Cc1ccc(OCC(=O)OCc2cc(=O)n3nc(C4CC4)sc3n2)cc1`, the activity change, negative = inhibition is -34% (inactive).

For `Cc1ccc2c(O)c(Cc3ccccc3)c(=O)[nH]c2n1`, the activity change, negative = inhibition was 22% (inactive).

For `O=S(=O)(NCCc1ccc(Cl)cc1)c1cccs1`, the activity change, negative = inhibition was -79.1% (active).

Regarding `CCc1ccccc1NC(=O)Cn1c(=O)n(CC2CCC(C(=O)NCCc3ccccc3)CC2)c(=O)c2ccccc21` (stereo unspecified), the activity change, negative = inhibition is 17.8% (inactive).

As for `Cc1ccccc1-c1cc(C(=O)NCc2cccs2)n(CC2CC(c3cccnc3)=NO2)n1` (stereo unspecified), the activity change, negative = inhibition is -10.2% (inactive).

For the molecule `COc1cc(Br)c(-c2sc(Nc3ccccc3)n[n+]2-c2ccccc2)cc1OC`, the activity change, negative = inhibition is 25.2% (inactive).

As to `Cc1ccc(C)c(OCc2cc(C(=O)N3CCN(c4cnccn4)CC3)no2)c1`, the activity change, negative = inhibition was -30.5% (inactive).

For `COc1ccc(-c2cc(C(=O)N3CCN(c4ccc(F)cc4)CC3)no2)cc1`, the activity change, negative = inhibition is -76% (active).

For `C[C@H](CO)N1C[C@H](C)[C@@H](CN(C)C(=O)Nc2ccccc2F)OCc2cn(nn2)CCCC1=O`, the activity change, negative = inhibition was -6.88% (inactive).

For `COC(=O)c1ccc(NC(=O)CCc2c(C)nc3c(c(C)nn3-c3ccc(C)cc3)c2C)cc1`, the activity change, negative = inhibition was -19.7% (inactive).

For the molecule `Cc1cccc(NC(=O)Cn2nc(-c3ccc(Cl)cc3)c3ccccc3c2=O)c1`, the activity change, negative = inhibition was -6.04% (inactive).

Turning to `CCc1cc2c(SCC(=O)Nc3ncc(Cl)c(C)c3Cl)ncnc2s1`, the activity change, negative = inhibition is -15.5% (inactive).

As to `Cc1ccc(Cl)cc1N(C)C(=O)Cn1nc(Cc2cccnc2)c2ccccc2c1=O`, the activity change, negative = inhibition was -61.7% (active).

Consider `CC(=O)Nc1ccc(C(=O)Nc2cccc(S(=O)(=O)NC3=NCCC3)c2)cc1`, for which the activity change, negative = inhibition was -22.7% (inactive).

For `COc1cc(OC)c(C2C=C(C(=O)O)Nc3ncnn32)cc1OC` (stereo unspecified), the activity change, negative = inhibition is 6.4% (inactive).

For `Cc1ccc(-n2nc(C)c(C(=O)O)c2-n2cccc2)cc1`, the activity change, negative = inhibition was 3.17% (inactive).

For the molecule `Cn1c2ccccc2c(=O)c2c(=O)n(Cc3ccco3)c(COc3ccccc3)nc21`, the activity change, negative = inhibition is -81.5% (active).

Turning to `COc1ccc(/C(N)=N/OC(=O)Oc2ccccc2)cc1`, the activity change, negative = inhibition was 9.17% (inactive).

Turning to `CC(C)OP(=O)(OC(C)C)C(Nc1ccccc1)c1cccc([N+](=O)[O-])c1` (stereo unspecified), the activity change, negative = inhibition was -30.9% (inactive).

For `Cc1ccc(-c2nc(SCc3ccc(Br)cc3)n3[nH]c(=O)cc3n2)cc1`, the activity change, negative = inhibition is 81.8% (inactive).

Consider `O=C(NCc1cccc(C(F)(F)F)c1)c1cccc(S(=O)(=O)N2CCN(Cc3ccccc3)CC2)c1`, for which the activity change, negative = inhibition was 0.707% (inactive).

On to `CN(C1CCS(=O)(=O)C1)S(=O)(=O)c1ccc2ccccc2c1` (stereo unspecified), for which the activity change, negative = inhibition is -24.3% (inactive).

As for `C=CCOc1cccc(CNCc2cccnc2)c1`, the activity change, negative = inhibition was 21.4% (inactive).

Turning to `Cn1cc(/C=C/c2nc3ccccc3c(=O)n2-c2ccccc2)c2ccccc21`, the activity change, negative = inhibition was 31.9% (inactive).

As to `COc1cccc(C(=O)NC2(C(F)(F)F)C(=O)Nc3c2c(=O)[nH]c(=O)n3-c2ccc(C)cc2)c1` (stereo unspecified), the activity change, negative = inhibition was 23.5% (inactive).

With `COc1ccccc1NC(=O)CSc1oc(-c2ccco2)nc1S(=O)(=O)c1ccc(Br)cc1`, the activity change, negative = inhibition is 12.2% (inactive).

Turning to `CCOc1ccc(NCCC(=O)c2ccc3c(c2)OCO3)cc1`, the activity change, negative = inhibition was -3.98% (inactive).

Regarding `Nc1ccc(C(=O)OCC(=O)NC2CCCc3ccccc32)cc1[N+](=O)[O-]` (stereo unspecified), the activity change, negative = inhibition was -3.15% (inactive).

As to `Cc1ccc2c(c1)N(C(=O)Nc1ccc(Br)cc1F)CCO2`, the activity change, negative = inhibition was -2.87% (inactive).

For the molecule `CCCCOc1ccc(C(=O)NCC(=O)OCC(=O)c2c(N)n(C)c(=O)n(C)c2=O)cc1`, the activity change, negative = inhibition is -28.8% (inactive).

Turning to `C[C@H]1CN([C@@H](C)CO)C(=O)Cc2cc(NS(C)(=O)=O)ccc2O[C@@H]1CN(C)CC1CC1`, the activity change, negative = inhibition is -70.1% (active).

With `CC1=C(C(N)=O)C(c2ccc3c(c2)OCO3)n2nc(-c3cccc(C)c3)nc2N1` (stereo unspecified), the activity change, negative = inhibition was 78% (inactive).

Regarding `COc1ccc(C(=O)N2CCC(c3nc4ccccc4o3)CC2)cc1`, the activity change, negative = inhibition was 43.5% (inactive).

For `CCOC(=O)C1CCCN(C(=O)c2ccc(N(C)C)cc2)CC1` (stereo unspecified), the activity change, negative = inhibition is 14.9% (inactive).

With `Cn1nccc1C(=O)NC1CCCc2c1cnn2-c1ccc(F)cc1F` (stereo unspecified), the activity change, negative = inhibition is -81.5% (active).

Take `COc1cc(OC)c2c(c1)OC(=O)CC2c1cc(OC)c(OC)c(OC)c1` (stereo unspecified): the activity change, negative = inhibition is -7.37% (inactive).

As to `Cc1cccc(N2CCN(S(=O)(=O)c3ccc(-c4cc(C)no4)s3)CC2C)c1` (stereo unspecified), the activity change, negative = inhibition is 15.2% (inactive).

Take `COc1ccc(C)cc1N(C)C(=O)c1c(C)oc2ncnc(N3CCOCC3)c12`: the activity change, negative = inhibition is -37.3% (inactive).

Regarding `CC(C)(C)C(=O)CCN1C(=O)C2(OCCO2)c2ccccc21`, the activity change, negative = inhibition is 1.52% (inactive).

In the case of `COc1ccc(CNc2nc(-c3ccc(Cl)cc3)nn2C(=O)c2ccccc2)cc1`, the activity change, negative = inhibition is 1.03% (inactive).

`CCN1CCC(O)(/C=C/c2ccc(C)cc2)C(C(=O)/C=C/c2ccc(C)cc2)C1` (stereo unspecified): the activity change, negative = inhibition is -101% (active).

For `CCOC(=O)c1c(NC(=O)c2cc(CC)on2)sc(C(C)=O)c1C`, the activity change, negative = inhibition was 0.462% (inactive).

Regarding `COc1ccc(-c2cc(-c3nc(-c4cc(OC)c(OC)c(OC)c4)no3)[nH]n2)c(OC)c1`, the activity change, negative = inhibition was -68.8% (active).
